Source: PubChem BioAssay (National Center for Advancing Translational Sciences (NCATS))
HTT-AS promoter: HTT-AS promoter activation; Potency, µM (doses to about 57.5 µM), most hits filed as activators; 48,000 tested, 0.24% active; HEK293 HTT-AS promoter firefly luciferase reporter, 24 h; response scale: percent change from vehicle, -100% = no light; note: nearly all actives have a fitted effect of over 55% in size
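Firefly luciferase readout (Dual-Glo, 10 min RT) after 24 h, 37 °C compound exposure (final up to 57.5 uM) of HEK293 reporter cells cultured 24 h beforehand; PTC124 at 50 uM final as control inhibitor; activity scaled vehicle 0%, zero RLU -100%.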
GPR32 ag: agonists of human resolvin D1 receptor DRV1 (GPR32) | O75388 | CHO-K1 GPR32 beta-arrestin PathHunter luminescence, 90 min; zero percent set by DMSO-only wells | activation, % at 76.9 µM | 48,000 tested, 2.5% active | AID 1346428;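 active = activation of at least 60% and not above a set upper limit, about 1 call in 100 departs from these limits; inconclusive = activation of 40% to 60%, or above that upper limit; inactive = activation under 40%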
Target sequence (O75388 whole entry, looked up): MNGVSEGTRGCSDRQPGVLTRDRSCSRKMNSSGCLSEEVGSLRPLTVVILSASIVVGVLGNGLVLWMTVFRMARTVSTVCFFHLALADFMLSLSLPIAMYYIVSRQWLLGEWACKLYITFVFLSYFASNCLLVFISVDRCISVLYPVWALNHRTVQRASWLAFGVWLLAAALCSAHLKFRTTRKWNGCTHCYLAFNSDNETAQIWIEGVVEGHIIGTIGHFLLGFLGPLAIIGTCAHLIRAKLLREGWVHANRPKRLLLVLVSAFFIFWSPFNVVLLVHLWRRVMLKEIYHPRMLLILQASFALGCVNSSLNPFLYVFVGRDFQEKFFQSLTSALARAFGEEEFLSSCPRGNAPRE
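Cells are plated overnight, treated with compounds in DMSO for 90 minutes at 37 °C, and developed with PathHunter detection reagent for 1 hour before luminescence is read; signal reflects beta-arrestin binding to GPR32 in engineered CHO-K1 cells.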
HTT promoter inh: HTT promoter inhibition; 48,000 tested, 0.93% active; HEK293 HTT promoter firefly luciferase reporter, 24 h; Potency, µM (doses to about 57.5 µM), usual class: inhibitors; note: nearly all actives have a fitted effect of over 50% in size
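Firefly luciferase readout (Dual-Glo, 10 min RT) after 24 h, 37 °C compound exposure (final up to 57.5 uM) of HEK293 reporter cells cultured 24 h beforehand; PTC124 at 50 uM final as control inhibitor; activity scaled vehicle 0%, zero RLU -100%.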
NTMT1 inhibitor: inhibitors of human N-terminal methyltransferase NTMT1. Potency, µM (titrated, usually from 114 µM), hits mostly inhibitors. NTMT1 MTase-Glo SAH luminescence, purified enzyme. 59,000 tested, 2.5% active. AID 1645870; note: nearly all actives have a fitted effect of over 65% in size
A number is an active result; ! = not confirmed by another sample; [ ] = dose if it differs, or a comment. In the library only some 4.6% were active in any assay of this set; here they are far more common. Unless noted, calls come from the whole dose curve; as a rule, active = well fitted curve in the direction sought with a large enough effect; inconclusive = small, poorly fitted or top-dose-only effect, or another doubt; inactive = no such curve, though single readings can be large; an effect the other way counts as inactive or inconclusive.

Screening C=C1C[C@H]2C=Nc3cc(OCCCOc4cc5c(cc4OC)C(=O)N4CC(=C)C[C@H]4C=N5)c(OC)cc3C(=O)N2C1 returned NTMT1 inhibitor inactive.
Screening CCCCN(CC)C(=O)c1c[nH]c2ccc(S(=O)(=O)N(C)c3ccc(Cl)cc3)cc2c1=O returned HTT-AS promoter inactive, GPR32 ag 91, HTT promoter inh inactive and NTMT1 inhibitor inconclusive.
Screening COc1cc(O)c(C(CC(=O)N2CC(C)CC(C)C2)c2ccc(O)cc2)c(OC)c1 (stereo not given) returned NTMT1 inhibitor inactive.
For CCOC(=O)C1CCN(C(=O)c2ccc3c(c2)sc2nc(-c4ccc(OC)cc4)cn23)CC1 the results were HTT-AS promoter inactive, GPR32 ag inactive, HTT promoter inh inactive and NTMT1 inhibitor 89µM.
`CCOc1ccccc1NC(=O)COC(=O)CC(C)(C)CC1=NS(=O)(=O)c2ccccc2N1` gave HTT-AS promoter inactive, GPR32 ag 83, HTT promoter inh inconclusive and NTMT1 inhibitor inactive.
For Clc1ccc2ncc(-c3cccc(NC4CNC4)n3)n2c1 the results were HTT-AS promoter inactive, HTT promoter inh inactive and NTMT1 inhibitor inconclusive.
Screening Cc1ccc(NC(=O)c2sc3ccccc3c2Cl)cc1 returned HTT-AS promoter inconclusive, GPR32 ag inactive, HTT promoter inh inactive and NTMT1 inhibitor inactive.
`Cn1cnc2c(F)c(Nc3ccc(Br)cc3Cl)c(C(=O)NOCCO)cc21` gave HTT-AS promoter inactive, GPR32 ag inactive, HTT promoter inh inactive and NTMT1 inhibitor 89µM!.
`Cc1ccc(NC(=O)CSc2nc(C)c(Cc3ccccc3)c(=O)[nH]2)cc1` gave HTT-AS promoter inactive, GPR32 ag 63, HTT promoter inh inactive and NTMT1 inhibitor inactive.
`Cc1ccc(S(=O)(=O)Nc2ccccc2C(=O)Nc2ccc(-c3ccccc3)nn2)cc1` gave NTMT1 inhibitor inactive.
`CCCCS(=O)(=O)NC(Cc1ccc(OCCCCC2CCNCC2)cc1)C(=O)O` (stereo not given) gave NTMT1 inhibitor inactive.
`Nc1ccc2cc3ccc(N)cc3nc2c1` gave HTT-AS promoter inactive, GPR32 ag inactive, HTT promoter inh inconclusive and NTMT1 inhibitor 35µM.
For Cc1ccc(-c2ccc(=O)n(CC(=O)N(C)C3CCCCCC3)n2)cc1 the results were NTMT1 inhibitor inactive.
Screening CCOC(=O)C1CCN(C(=O)C2(NC(=O)Nc3ccccc3Cl)CCCC2)CC1 returned NTMT1 inhibitor inactive.
`Cc1ccc2c(=O)cc(C(=O)Nc3ccc(S(=O)(=O)Nc4ncccn4)cc3)oc2c1C` gave HTT-AS promoter inactive, GPR32 ag 67, HTT promoter inh inactive and NTMT1 inhibitor inconclusive.
Screening COc1cc(NS(=O)(=O)c2ccc(-c3cc(C)no3)cc2)cc(OC)c1 returned HTT-AS promoter inactive, GPR32 ag inactive, HTT promoter inh 1.8µM and NTMT1 inhibitor inactive.
Screening O=C(CCN1CCN(CCO)CC1)N1c2ccccc2Sc2ccc(C(F)(F)F)cc21 returned HTT-AS promoter inactive, GPR32 ag inactive, HTT promoter inh inactive and NTMT1 inhibitor inactive.
CC1=C2[N-][C@H]([C@H](CC(N)=O)[C@@]2(C)CCC(=O)NC[C@@H](C)OP(=O)([O-])O[C@H]2[C@@H](O)[C@@H](n3cnc4cc(C)c(C)cc43)O[C@@H]2CO)[C@]2(C)N=C(C(C)=C3N=C(C=C4N=C1[C@@H](CCC(N)=O)C4(C)C)[C@@H](CCC(N)=O)[C@]3(C)CC(N)=O)[C@@H](CCC(N)=O)[C@]2(C)CC(N)=O.O.[Co+2] was read as NTMT1 inhibitor 50µM.
Screening CCc1cccc(C)c1Nc1c(-c2ccc(N(C)C)cc2)nc2cnccn12 returned HTT-AS promoter inactive, GPR32 ag 93, HTT promoter inh inactive and NTMT1 inhibitor inconclusive.
CC1=C2C3OC(=O)C(C)C3(O)CCC2(C)CCC1O (stereo not given) was read as NTMT1 inhibitor inactive.
`O=S(=O)(Nc1ccc(Cl)cc1)c1ccc(NS(=O)(=O)c2ccc3c(c2)OCCO3)cc1` gave HTT-AS promoter inactive, GPR32 ag inactive, HTT promoter inh inconclusive and NTMT1 inhibitor inactive.
`COc1ccccc1NC(=O)CC1Sc2ccc(C(F)(F)F)cc2NC1=O` (stereo not given) gave HTT-AS promoter inactive, GPR32 ag 64, HTT promoter inh inactive and NTMT1 inhibitor inactive.
